JMJD2A Tudor inh = qHTS Assay for Inhibitors of JMJD2A-Tudor Domain | AlphaScreen JMJD2A-Tudor / H3K4me3 peptide binding | 390,000 compounds, 4.4% hits | AID 504339, 2011 | Potency, µM (titrated, usually from 114 µM), inactives show top-dose activity change, negative = inhibition, most hits filed as inhibitors | Lysine-specific demethylase 4A (Homo sapiens), O75164; further: potency means the concentration at half of the fitted maximal effect; on the % scale 0 is the no-effect control and ±100 the full control effect; nearly all actives have a fitted effect of over 50% in size
HP1b chromo inh = HTS for Inhibitors of HP1-beta Chromodomain Interactions with Methylated Histone Tails; Chromobox protein homolog 1 (Homo sapiens), P83916; AlphaScreen HP1-beta / biotin-H3K9me3 peptide binding; Potency, µM (series often up to 114 µM), without a hit: at the highest dose activity change, negative = inhibition, usual class: inhibitors; 390,000 compounds, 0.56% hits; further: potency means the concentration at half of the fitted maximal effect; nearly all actives have a fitted effect of over 70% in size
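AlphaScreen: HP1-beta (50 nM) preformed 30 min with biotin-H3(1-18)K9me3 peptide (50 nM) in PBS pH 7.4, 0.01% Tween-20. Compound added for 30 min at RT, then streptavidin donor/nickel chelate acceptor beads (10 ug/mL) for 30 min.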
CtBP-E1A blk = qHTS Assay for Inhibitors of the CtBP/E1A Interaction. CtBP / adenovirus E1A interaction (AlphaScreen). AlphaScreen GST-E1A/His-CtBP binding, 1536-well; active compounds read low. activity change, % (test concentration not listed). 340,000 compounds, 0.49% hits. AID 651724, 2012; in the data active means activity change below about -65%; inconclusive means mostly about -30% to -63%; further: on the % scale 0 is the no-effect control and ±100 the full control effect
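Homogeneous bead-based format: GST-tagged E1A captured on glutathione donor beads, His-tagged CtBP on nickel acceptor beads; compounds precede bead addition by 2 h at 37 °C.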
BAZ2B inh = qHTS Assay for Inhibitors of BAZ2B. Bromodomain adjacent to zinc finger domain protein 2B (Homo sapiens), Q9UIF8. AlphaScreen BAZ2B-H3K14Ac peptide displacement. Potency, µM (highest dose often 114 µM), for inactives: at the top dose activity change, negative = inhibition, actives largely listed as inhibitors. 360,000 compounds, 4.4% hits; further: potency means the concentration at half of the fitted maximal effect; on the % scale 0 is the no-effect control and ±100 the full control effect; nearly all actives have a fitted effect of over 60% in size
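AlphaScreen displacement: compounds (up to 110uM) incubated 30 min at room temperature with a preformed 50 nM BAZ2B/50 nM biotinylated H3K14Ac peptide complex in PBS pH 7.4 with Tween-20. Donor and acceptor beads at 10 ug/mL final added, 20 min light-protected before reading.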
G9a inh = qHTS Assay for Inhibitors of Histone Lysine Methyltransferase G9a. Histone-lysine N-methyltransferase EHMT2 (Homo sapiens), Q96KQ7. G9a H3K9 monomethylation, AlphaScreen, 2 h. Potency, µM (highest dose often 102 µM), for the others: at the highest dose activity, negative = inhibition, most hits filed as inhibitors. 350,000 compounds, 8.8% hits. AID 504332, 2011; further: potency means the concentration at half of the fitted maximal effect; on the % scale 0 is the no-effect control and ±100 the full control effect; nearly all actives have a fitted effect of over 75% in size
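AlphaScreen detection with an anti-monomethyl H3K9 antibody quantified product after a 2 h room-temperature reaction containing 500 nM biotinylated H3K9 peptide, 20 µM SAM and 20 nM enzyme, which had been preincubated 15 min with compound.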
Six1-Eya2 blk = qHTS Assay for Inhibitors of the Six1/Eya2 Interaction. Homeobox protein SIX1 (Homo sapiens) + Protein phosphatase EYA2 (Homo sapiens), …. AlphaScreen GST-Six1/His-Eya2 binding, biochemical; active compounds read low. activity change, % (no concentration beside the values). 360,000 compounds, 0.56% hits; in the data active means activity change below about -65%; inconclusive means mostly about -30% to -63%; further: on the % scale 0 is the no-effect control and ±100 the full control effect
Target sequence (O00167 whole entry, looked up): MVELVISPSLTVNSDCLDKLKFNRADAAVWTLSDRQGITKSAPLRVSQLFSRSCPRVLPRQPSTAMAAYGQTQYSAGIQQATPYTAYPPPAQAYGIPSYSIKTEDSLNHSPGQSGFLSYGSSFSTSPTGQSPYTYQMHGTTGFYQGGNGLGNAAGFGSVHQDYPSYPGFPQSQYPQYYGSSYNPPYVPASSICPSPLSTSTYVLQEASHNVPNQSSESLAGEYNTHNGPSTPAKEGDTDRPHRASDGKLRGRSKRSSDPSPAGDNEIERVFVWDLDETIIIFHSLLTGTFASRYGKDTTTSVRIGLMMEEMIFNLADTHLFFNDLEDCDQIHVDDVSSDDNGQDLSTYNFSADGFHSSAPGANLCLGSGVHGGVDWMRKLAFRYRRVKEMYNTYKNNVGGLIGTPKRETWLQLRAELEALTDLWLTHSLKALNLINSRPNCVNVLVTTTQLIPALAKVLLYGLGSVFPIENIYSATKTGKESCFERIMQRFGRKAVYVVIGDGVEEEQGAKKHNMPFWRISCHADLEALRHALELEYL
Target sequence (Q15475 whole entry, looked up): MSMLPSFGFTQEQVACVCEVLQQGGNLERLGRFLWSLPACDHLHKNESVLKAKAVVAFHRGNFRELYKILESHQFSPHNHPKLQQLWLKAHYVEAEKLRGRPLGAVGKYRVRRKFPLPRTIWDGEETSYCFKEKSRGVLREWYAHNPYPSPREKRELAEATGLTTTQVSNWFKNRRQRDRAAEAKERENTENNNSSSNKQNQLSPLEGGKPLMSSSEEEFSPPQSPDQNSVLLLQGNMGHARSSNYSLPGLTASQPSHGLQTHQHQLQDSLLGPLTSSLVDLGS
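Homogeneous AlphaScreen proximity assay pairing GST-Six1 with His-tagged Eya2 (added as 5X mix: 250 nM and 500 nM) in 50 mM Tris pH 8.0, 300 mM NaCl, 1 mM TCEP. Glutathione donor and nickel acceptor beads; 1 h, 37 °C, dark.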
An asterisk follows results filed as active; [ ] = remark or other dose. Compounds with a hit are over-represented: about 10% of the library has one in this group of screens. Unless noted, the call rests on the fitted dose curve; in most records, active means well fitted inhibition curve with a large enough effect; inconclusive means small, poorly fitted or top-dose-only effect; inactive means no such curve, though single readings can be large or run the other way.

For CCOC(=O)C1CCCN(C(=O)c2ccccc2NC(=O)c2nsc3ccccc23)C1 (stereo not drawn) the results were JMJD2A Tudor inh 12%, HP1b chromo inh 32%[57 µM], BAZ2B inh 5% and G9a inh 31%[59 µM].
O=C(Nn1c(O)c(C=C2N=c3ccccc3=N2)sc1=S)c1ccccc1 was read as JMJD2A Tudor inh -34%, HP1b chromo inh 0%, CtBP-E1A blk -12, BAZ2B inh -29%, G9a inh 1.4µM* and Six1-Eya2 blk 0.
Screening Cc1cccc(C(=O)NNS(=O)(=O)c2ccccc2[N+](=O)[O-])c1 returned JMJD2A Tudor inh inconclusive, HP1b chromo inh 8%, CtBP-E1A blk 7, BAZ2B inh -7%, G9a inh inconclusive and Six1-Eya2 blk 12.
`Cc1cc(N/N=C/c2c[nH]c3ccccc23)c2ccccc2n1` gave JMJD2A Tudor inh -16%, HP1b chromo inh 10%, CtBP-E1A blk 1, BAZ2B inh -35% and Six1-Eya2 blk 15.
Screening Nc1nnc(Cc2c[nH]c3ccccc23)s1 returned JMJD2A Tudor inh -22%, HP1b chromo inh 18%, CtBP-E1A blk 6, BAZ2B inh -6%, G9a inh 45µM* and Six1-Eya2 blk 2.
C(=N\n1cnnc1)/c1ccc(N2CCOCC2)cc1 was read as JMJD2A Tudor inh -10%, HP1b chromo inh 40%, CtBP-E1A blk 2, G9a inh 17%[59 µM] and Six1-Eya2 blk 2.
O=C(CCC(=O)N1CC2CCCN2c2ccccc21)NCc1ccccc1 (stereo not drawn) was read as JMJD2A Tudor inh -31%, HP1b chromo inh 2%, BAZ2B inh -37% and G9a inh 0%[59 µM].
`CCOc1cc(-c2ccc(OC(=O)c3ccc(C)cc3)c(OC)c2)cc(=O)c2c(C)oc(C)c12` gave JMJD2A Tudor inh inconclusive, HP1b chromo inh 5%, BAZ2B inh 40µM* and G9a inh inconclusive.
CC1CCN(C(=O)CCc2ccc(Oc3cc([N+](=O)[O-])cc([N+](=O)[O-])c3)cc2)CC1 was read as JMJD2A Tudor inh 13µM*, HP1b chromo inh 45µM*, CtBP-E1A blk inconclusive, BAZ2B inh 28µM*, G9a inh inconclusive and Six1-Eya2 blk inconclusive.
Screening CCOc1ccccc1NC(=O)c1nc[nH]c1C(=O)Nc1ccccc1OCC returned JMJD2A Tudor inh -20%, HP1b chromo inh -2%, CtBP-E1A blk 8, BAZ2B inh 56µM*, G9a inh 13µM* and Six1-Eya2 blk -2.
CCN(CC)S(=O)(=O)c1ccc2oc(SCC(=O)Nc3cc(C)on3)nc2c1 was read as JMJD2A Tudor inh inconclusive, HP1b chromo inh -56%, CtBP-E1A blk -20, BAZ2B inh 6%, G9a inh 7%[0.501 µM] and Six1-Eya2 blk -5.
`O=c1c2ccccc2c(/C=N/n2cnnc2)c(O)n1-c1ccccc1F` gave JMJD2A Tudor inh inconclusive, HP1b chromo inh 27%, CtBP-E1A blk 14, BAZ2B inh inconclusive, G9a inh 71µM* and Six1-Eya2 blk -4.
Screening CCOC(=O)C1CCN(S(=O)(=O)c2ccc(-c3nc4ccccc4s3)s2)CC1 returned JMJD2A Tudor inh -23%, HP1b chromo inh 39%, CtBP-E1A blk 7, BAZ2B inh -34%, G9a inh 35µM* and Six1-Eya2 blk 7.
For COc1ccc(CCNC(=O)C(C)n2c(=O)cc(C(F)(F)F)c3c(C)nn(C)c32)cc1OC (stereo not drawn) the results were JMJD2A Tudor inh -17%, HP1b chromo inh 11%, BAZ2B inh -3% and G9a inh 3%[59 µM].
Screening Cc1ccc(-c2cc(C(=O)OCC(=O)N(C)C3CCS(=O)(=O)C3)c3ccccc3n2)c(C)c1 (stereo not drawn) returned JMJD2A Tudor inh -26%, HP1b chromo inh 18%, CtBP-E1A blk 2, BAZ2B inh -26%, G9a inh -36% and Six1-Eya2 blk -6.
Screening O=C(COC(=O)c1cc(S(=O)(=O)N2CCOCC2)c(Cl)cc1Cl)NC1CC1 returned JMJD2A Tudor inh -11%, HP1b chromo inh 4%, CtBP-E1A blk -17, BAZ2B inh -4%, G9a inh 0.63µM* and Six1-Eya2 blk 4.
Screening O=C(Oc1ccc2c(=O)c(Cl)coc2c1)c1ccncc1 returned JMJD2A Tudor inh -2%[57.1 µM], HP1b chromo inh 40%, CtBP-E1A blk 3, BAZ2B inh inconclusive, G9a inh 35µM* and Six1-Eya2 blk 17.
CCN(CC)S(=O)(=O)c1ccc(C(=O)/C=C/c2ccc(-c3ccc([N+](=O)[O-])cc3)o2)cc1 was read as JMJD2A Tudor inh -6%, HP1b chromo inh 27%, CtBP-E1A blk 5, BAZ2B inh -26%, G9a inh inconclusive and Six1-Eya2 blk 2.
`C#CCOCCOCCOCCNc1nc(N2CCN(C(=O)[C@H]([C@@H](C)CC)n3cc([C@@H](N)Cc4ccc(O)cc4)nn3)CC2)nc(N2CCN(C(=O)[C@H](CCCCN)n3cc([C@@H](N)CC(C)C)nn3)CC2)n1` gave BAZ2B inh 79µM* and G9a inh inconclusive.
CCn1c(COc2ccc3c(c2)OCO3)nnc1SCC(=O)c1ccccc1 was read as JMJD2A Tudor inh -18%, HP1b chromo inh 13%, CtBP-E1A blk -6, BAZ2B inh inconclusive, G9a inh 11µM* and Six1-Eya2 blk -7.
`O=C(Nc1ccc(Br)cc1F)c1ncoc1-c1ccco1` gave JMJD2A Tudor inh -2%, HP1b chromo inh 17%, BAZ2B inh -8% and G9a inh 2%[12.7 µM].
For O=C(O)[C@H](O)[C@@H](O)[C@H](O)[C@H](O)CO the results were G9a inh 19%[59 µM].
Cc1ccccc1Nc1scc(-c2ccc(Cl)cc2)[n+]1-c1ccccc1C was read as JMJD2A Tudor inh inconclusive, HP1b chromo inh inconclusive, CtBP-E1A blk -23, BAZ2B inh 7.9µM*, G9a inh 20µM* and Six1-Eya2 blk inconclusive.
For COc1ccc(Br)cc1CNc1ccc2[nH]c(=O)[nH]c2c1 the results were JMJD2A Tudor inh 50µM*, HP1b chromo inh inconclusive, CtBP-E1A blk -22, BAZ2B inh 40µM*, G9a inh inconclusive and Six1-Eya2 blk -20.
For C=CCNC(=S)NNC(=O)c1ccco1 the results were JMJD2A Tudor inh -5%, HP1b chromo inh 43%, CtBP-E1A blk 6, BAZ2B inh -35%, G9a inh -23% and Six1-Eya2 blk -1.
For COc1cccc(-c2cc(NC=O)c3ncc(-c4cc(OC)c(OC)c(OC)c4)n3c2)c1 the results were CtBP-E1A blk inconclusive and Six1-Eya2 blk -15.
For CCOC(=O)c1ccc(NC(=O)Cn2nc(C)c3nn(-c4ccc(Cl)cc4)c(C)c3c2=O)cc1 the results were JMJD2A Tudor inh -14%, HP1b chromo inh 21%[57 µM], BAZ2B inh 3% and G9a inh -2%[59 µM].
